Assay in all cases: NCI-60 one-dose screen, 48 h (100 = growth as untreated, 0 = no growth, -100 = all killed)
Test [1] concerns NCI-H23 lung. Particulars: 10 µM unless noted.
Test [2] deals with NCI-H226 lung. The note with it: 10 µM unless noted.
Test [3] has as its system NCI-H322M lung. The note with it: 10 µM unless noted.
For test [4], the system named is HOP-62 NSCLC. The note with it: 10 µM unless noted.
Test [5] concerns HOP-92 NSCLC. Particulars: 10 µM.
In test [6] the test system is NCI-H522 lung. Particulars: 10 µM.
Test [7] concerns A549/ATCC NSCLC. Particulars: 10 µM unless noted.
Test [8] concerns COLO 205 colon. Particulars: 10 µM unless noted.
The test system of test [9] is DU-145 prostate. Particulars: 10 µM unless noted.
For test [10], the system named is K-562 leukemia. Particulars: 10 µM unless noted.
For test [11], the system named is MALME-3M melanoma. Particulars: 10 µM unless noted.
Test [12] concerns MDA-MB-231 breast. Particulars: 10 µM unless noted.
In test [13] the test system is RXF 393 renal. Particulars: 10 µM unless noted.
Test [14] deals with SF-268 CNS. Particulars: 10 µM unless noted.
The test system of test [15] is SF-295 CNS. Particulars: 10 µM unless noted.
The test system of test [16] is SF-539 CNS. The note with it: 10 µM unless noted.
The test system of test [17] is UACC-257 melanoma. Particulars: 10 µM unless noted.
In test [18] the test system is M14 melanoma. Particulars: 10 µM unless noted.
Test [19] concerns 786-0 renal. The note with it: 10 µM unless noted.

Data on eight compounds can be found in PubChem BioAssay (NCI).

Compounds without any hit were thinned out: in the full panel of roughly 83,000, 20% have a hit.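 Single-dose data. Exposure time 48 hours. Values below 10 considered active.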 Unmarked numbers belong to inactive results. Calls of active or inactive are those of the source.

Take `N#Cc1c(N)nc(Nc2nc3ccccc3[nH]2)nc1-c1ccc(Cl)cc1`: the growth in test [1] is 101%; in [2], 81.2%; in test [3], 117%; in test [4] it was 112%; in test [5] it was 78.4%; in test [6], 90.4%. Also, the growth in test [7] was 105%; in test [8], 94.7%; in [9], 123%; in [10], 92.3%; in [11], 125%; in test [12] it was 106%. The growth was 114% in test [13]; 101% in test [14]; 112% in test [15]; 111% in [16]; 109% in [17]; 103% in [18].

On to `CCCNC(=O)Oc1ccc(/C(=C(/CC)Cc2ccccc2)c2ccc(OCCN(CC)CC)cc2)cc1`, for which the growth in test [1] is 83.8%; in test [2] it was 87.3%; in test [3], 87.4%; in test [4] it was 84.2%; in test [5] it was 55.7%; in test [7], 63.6%. For the same compound, the growth in [19] was 80.7%; in [8], -49% (active); in test [9] it was 86.1%; in test [10], -31.9% (active); in test [11] it was 79.6%; in test [12], 60.8%. Besides, the growth in test [13] was 66.8%; in test [14] it was 71.4%; in test [15], 97.8%; in test [16], 89.7%; in test [17], 82.6%; in test [18], -35.3% (active).

Regarding `Cc1ccc(S(=O)(=O)Nc2cccc(Cn3c(=O)[nH]c4ccc(Oc5ncccn5)cc4c3=O)c2)cc1`, the growth in test [1] is 85.4%; in test [2], 86.1%; in test [3], 79.9%; in [4], 72.2%; in test [5], 62.9%; in [6], 33.6%. The growth in test [7] was 90.7%; in test [19], 95.9%; in [9], 95.6%; in [10], 26.6%; in test [11] it was 59.8%; in test [12], 77.4%. For the same compound, the growth in test [13] was 80.5%; in test [14] it was 82.3%; in [15], 74.4%; in [16] it was 71.7%; in test [17], 73.3%; in test [18], 59.1%.

`CC([C@H]1CC=C2C3CCC4=C[C@@H](N(C)C)CC[C@]4(C)C3CC[C@@]21C)N(C)C` (some centres not stated): the growth in [1] was 51.9%; in test [2] it was 47.9%; in test [3] it was 83.3%; in test [4] it was -19.4% (active); in test [5], 70.2%; in test [6], 98.2%. Moreover, the growth is 72% in [7]; -5.65% (active) in [19]; -65.1% (active) in test [8]; 57% in [9]; 83.9% in [11]; -6.46% (active) in [12]. The growth in [14] was 2.29% (active); in [15], -86.8% (active); in test [16] it was 4.25% (active); in [17] it was 17.9%; in [18] it was -56.8% (active).

In the case of `COc1ccc(Oc2[nH]n(C3=Nc4ccccc4Sc4ccccc43)c(=O)c2C#N)cc1`, the growth in test [1] is 95.7%; in test [2] it was 100%; in test [3], 125%; in test [4], 92.1%; in [5], 74.2%; in test [7], 98.4%. The growth in [19] is 104%; in test [8], 111%; in test [9], 104%; in [10], 125%; in test [11] it was 169%; in test [12] it was 95.6%. In addition, the growth in [13] was 94.2%; in test [14], 88.3%; in [15] it was 99.2%; in test [16] it was 96.7%; in test [17] it was 104%; in [18], 104%.

Take `C/C=C(/C)C(=O)OC1C=C(CO)C(=O)C(OC(=O)C(C)(O)C(C)Cl)C1C(C)C` (configuration not stated): the growth was -50.1% (active) in [1]; -19.4% (active) in test [2]; -10.6% (active) in test [3]; -1.29% (active) in test [4]; -50.2% (active) in test [5]; -34.4% (active) in test [6]. In addition, the growth in test [7] is -18% (active); in test [19], -72.1% (active); in test [9], 3.58% (active); in [10], 1.56% (active); in test [11], -76.6% (active); in test [12], -5.1% (active). The growth in [13] is -63.6% (active); in [14], 10.4%; in test [15], -41.4% (active); in test [16] it was -43.7% (active); in [17], -19.7% (active); in [18] it was -56.4% (active).

On to `Cc1cc(CSc2ccc(Cl)cc2)ccc1N`, for which the growth in test [1] is 99.2%; in test [2] it was 82.9%; in test [3] it was 98.2%; in test [4], 110%; in [5] it was 85.2%; in test [6] it was 81.5%. Moreover, the growth in [7] is 60.3%; in test [19] it was 69.8%; in [9] it was 88.5%; in test [10] it was 99.6%; in test [12], 61.9%; in test [13], 105%. Besides, the growth in test [14] is 70%; in [15] it was 101%; in [16] it was 62.9%; in test [17], 108%; in test [18] it was 101%.

For `CC1(C)NC(=S)NC1=O`, the growth in [1] was 101%; in [2], 99.6%; in test [3], 107%; in [4], 104%; in test [5], 101%; in test [6] it was 116%. The growth in test [7] is 98%; in test [19] it was 100%; in test [8] it was 108%; in [9], 116%; in test [10], 89%; in [11] it was 106%. For the same compound, the growth in test [13] was 105%; in test [14], 111%; in [15], 95.7%; in [16], 111%; in test [17] it was 106%; in test [18] it was 98.5%.
